PubChem BioAssay AID743320 (Broad Institute, 2014)
Entries with a potency or affinity are not part of this list. Active and inactive are the calls of the source.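 How the source made its calls: active means signal drop whose fitted half-maximal potency is at most twice the top valid dose tested; inconclusive means flat curve inhibiting 30 to 70 percent, or a poor fit; inactive means the rest.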

Each molecule was assayed against Endoplasmic reticulum aminopeptidase 2 (Homo sapiens) (UniProt Q6P179) (assay: ERAP2 aminopeptidase inhibitors, dose response, selectivity assay for selective ERAP1 modulator project, biochemical, fluorescence plate reader, cherry-picked, set 2 (AID 743320)). Conditions: recombinant ERAP2, Arg-AMC fluorescence, 1 h; series mostly up to 11 µM; activity change, negative = inhibition: at the top concentration.
Endoplasmic reticulum aminopeptidase 2 (Homo sapiens), sequence (Q6P179 whole entry, looked up): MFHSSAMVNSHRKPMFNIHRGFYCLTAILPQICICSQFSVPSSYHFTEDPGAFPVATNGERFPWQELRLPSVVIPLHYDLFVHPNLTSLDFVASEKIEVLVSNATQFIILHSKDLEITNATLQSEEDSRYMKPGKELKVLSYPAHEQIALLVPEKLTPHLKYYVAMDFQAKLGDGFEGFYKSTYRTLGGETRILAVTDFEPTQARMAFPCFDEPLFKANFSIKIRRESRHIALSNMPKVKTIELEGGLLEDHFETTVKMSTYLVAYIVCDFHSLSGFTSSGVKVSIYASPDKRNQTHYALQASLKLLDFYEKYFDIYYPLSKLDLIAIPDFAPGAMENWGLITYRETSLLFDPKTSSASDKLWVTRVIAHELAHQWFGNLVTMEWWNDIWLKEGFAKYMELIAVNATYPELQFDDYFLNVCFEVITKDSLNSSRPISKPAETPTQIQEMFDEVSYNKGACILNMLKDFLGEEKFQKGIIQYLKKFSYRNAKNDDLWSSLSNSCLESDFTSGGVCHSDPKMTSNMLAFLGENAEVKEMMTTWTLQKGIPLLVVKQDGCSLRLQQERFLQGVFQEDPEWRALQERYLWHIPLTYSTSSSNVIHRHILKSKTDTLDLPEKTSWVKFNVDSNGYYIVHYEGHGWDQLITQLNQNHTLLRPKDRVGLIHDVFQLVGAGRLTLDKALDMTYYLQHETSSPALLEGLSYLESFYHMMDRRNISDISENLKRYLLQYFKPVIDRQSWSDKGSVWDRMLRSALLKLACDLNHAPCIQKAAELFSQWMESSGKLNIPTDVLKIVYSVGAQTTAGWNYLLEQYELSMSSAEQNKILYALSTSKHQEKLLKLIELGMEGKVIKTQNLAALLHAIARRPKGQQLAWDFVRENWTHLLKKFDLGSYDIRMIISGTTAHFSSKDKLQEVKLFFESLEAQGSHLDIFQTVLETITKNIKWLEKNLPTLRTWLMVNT

Activity change, negative = inhibition, inactive:
CCn1cc(CN2CCCC(C(=O)Nc3ccc(-c4nc5ccccc5[nH]4)cc3)C2)c(C)n1 (centres undefined) 4.78%
COCCCn1c(C(=O)N2CCOCC2)cc2c(=O)n3ccccc3nc21 370%
C[C@H](CO)N1C[C@H](C)[C@H](CN(C)Cc2ccc(C(=O)O)cc2)Oc2c(NC(=O)Nc3ccccc3)cccc2C1=O 22.8%
COc1ccc(CN(C)C[C@H]2OCCCC[C@@H](C)Oc3ccc(NS(=O)(=O)c4cccs4)cc3C(=O)N([C@@H](C)CO)C[C@@H]2C)cc1 10.1%
CCCN(C)C[C@@H]1OCCCC[C@@H](C)Oc2ccc(NS(=O)(=O)c3c(C)noc3C)cc2C(=O)N([C@H](C)CO)C[C@@H]1C -3.16% [at 10 µM]
CCCN(C)C[C@@H]1OCCCC[C@@H](C)Oc2ccc(NS(=O)(=O)c3cccs3)cc2C(=O)N([C@H](C)CO)C[C@@H]1C 11%
Cc1ccc2nc3c(cc(C(=O)NCc4ccccc4)c(=N)n3CCCn3ccnc3)c(=O)n2c1 182%
O=C(CSc1cn[nH]n1)Nc1cccc(C(=O)O)c1 13.8%
COc1ccc(CN(C)C[C@@H]2OCCCC[C@H](C)Oc3ccc(NS(=O)(=O)c4cccs4)cc3C(=O)N([C@H](C)CO)C[C@@H]2C)cc1 10.2%
Cc1c(O)ccc2c(CN3CCN(Cc4ccccc4)CC3)cc(=O)oc12 408%
C[C@@H]1CCCCO[C@H](CN(C)Cc2ccccc2)[C@H](C)CN([C@H](C)CO)C(=O)c2cc(NS(=O)(=O)c3ccccc3)ccc2O1 22.4%
COc1ccc(CN(C)C[C@@H]2OCCCC[C@@H](C)Oc3ccc(NS(=O)(=O)c4c(C)noc4C)cc3C(=O)N([C@@H](C)CO)C[C@@H]2C)cc1 -1%
C[C@@H]1CCCCO[C@@H](CN(C)Cc2ccc(C(=O)O)cc2)[C@H](C)CN([C@@H](C)CO)C(=O)c2cc(NS(=O)(=O)c3ccc(Cl)cc3)ccc2O1 24.2%
C[C@@H]1CCCCO[C@@H](CN(C)C(=O)CCC(F)(F)F)[C@@H](C)CN([C@@H](C)CO)C(=O)c2cc(NS(=O)(=O)c3ccc(Cl)cc3)ccc2O1 127% [at 10 µM]
Cc1cc(=O)oc2c(CN3CCN(C)CC3)c(O)c(Cl)cc12 12%
Cc1noc(C)c1S(=O)(=O)Nc1ccc2c(c1)C(=O)N([C@H](C)CO)C[C@H](C)[C@H](CN(C)Cc1ccc3c(c1)OCO3)OCCCC[C@@H](C)O2 11.2% [at 10 µM]
C[C@H](CO)N1C[C@H](C)[C@H](CN(C)CC2CCCCC2)Oc2c(NC(=O)Nc3ccc4c(c3)OCO4)cccc2C1=O -0.254%
CO[C@@H]1CN(C)C(=O)c2ccc(NC(=O)Nc3cccc(Cl)c3)cc2OC[C@@H](C)NC[C@H]1C 3.9%
Cc1noc(C)c1NC(=O)N(C)C[C@@H]1Oc2c(NC(=O)Nc3ccc(F)cc3)cccc2C(=O)N([C@H](C)CO)C[C@@H]1C 18.4%
COc1ccc(CN(C)C[C@@H]2OCCCC[C@@H](C)Oc3ccc(NS(=O)(=O)c4cccs4)cc3C(=O)N([C@H](C)CO)C[C@@H]2C)cc1 10.9%
NC(=NCCc1c[nH]c2ccccc12)NS(=O)(=O)c1cc(F)ccc1F 9.24%
COc1ccc(NC(=O)Nc2ccc3c(c2)C(=O)N([C@H](C)CO)C[C@@H](C)[C@H](CN(C)Cc2ccc(C(=O)O)cc2)OCCCC[C@@H](C)O3)cc1 12.3%
C[C@@H]1CN([C@H](C)CO)C(=O)c2cccc(NC(=O)Nc3ccccc3)c2O[C@@H]1CN(C)Cc1ccc(C(=O)O)cc1 23.3%
C[C@H]1CN([C@@H](C)CO)C(=O)c2cccc(NC(=O)Nc3ccc4c(c3)OCO4)c2O[C@@H]1CN(C)CC1CC1 12.8%
Cc1ccccc1-c1ccc2c(c1)O[C@@H](CN(C)Cc1ccc(C(=O)O)cc1)[C@@H](C)CN([C@H](C)CO)S2(=O)=O 8.67%
C[C@H]1CN([C@@H](C)CO)C(=O)c2cccc(NC(=O)Nc3ccc(C(F)(F)F)cc3)c2O[C@@H]1CN(C)CC1CC1 -16.1%
C[C@@H]1CCCCO[C@H](CN(C)C)[C@H](C)CN([C@H](C)CO)C(=O)c2cc(NS(=O)(=O)c3ccc(Cl)cc3)ccc2O1 16.7%
C[C@@H]1CCCCO[C@@H](CN(C)C)[C@@H](C)CN([C@@H](C)CO)C(=O)c2cc(NS(=O)(=O)c3ccc(F)cc3)ccc2O1 5.3%
CCCN(C)C[C@@H]1OCCCC[C@H](C)Oc2ccc(NC(=O)Nc3ccc(F)cc3)cc2C(=O)N([C@H](C)CO)C[C@@H]1C 10.8%
